Assay results from PubChem BioAssay (EPA / NIEHS).
Inconclusive results are not listed. The source made the active and inactive calls. How the source made its calls: active means hit-call score of the fitted dose curve at least 0.9, where 1 is the maximum; inconclusive means response in the unintended direction; inactive means score below 0.9.

target: Estrogen receptor (Homo sapiens) (UniProt P03372); assay: CCTE_Deisenroth_AIME_384WELL_LUC_Active: CCTE's 384-well Estrogen Receptor Transactivation Assay with AIME metabolic competence (ERTA luciferase; metabolism positive), Deisenroth Lab (AID 2284030)
Sequence (P03372 whole entry, looked up): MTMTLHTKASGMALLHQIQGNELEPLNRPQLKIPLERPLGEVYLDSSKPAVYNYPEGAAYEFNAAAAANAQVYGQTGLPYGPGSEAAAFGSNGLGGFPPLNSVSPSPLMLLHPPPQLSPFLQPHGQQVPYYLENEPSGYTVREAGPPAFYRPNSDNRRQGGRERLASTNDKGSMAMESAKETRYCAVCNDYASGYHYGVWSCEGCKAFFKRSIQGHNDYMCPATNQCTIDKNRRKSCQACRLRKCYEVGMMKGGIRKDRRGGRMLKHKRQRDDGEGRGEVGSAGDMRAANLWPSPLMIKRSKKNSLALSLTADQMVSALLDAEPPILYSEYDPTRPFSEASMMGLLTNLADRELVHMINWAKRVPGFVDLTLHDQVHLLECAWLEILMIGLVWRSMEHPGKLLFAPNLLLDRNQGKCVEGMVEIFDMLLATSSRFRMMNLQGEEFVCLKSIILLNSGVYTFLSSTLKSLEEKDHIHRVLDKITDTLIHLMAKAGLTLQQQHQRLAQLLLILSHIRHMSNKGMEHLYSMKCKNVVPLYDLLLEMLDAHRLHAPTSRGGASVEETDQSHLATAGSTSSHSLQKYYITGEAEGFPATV
Protocol: CCTE_Deisenroth_AIME_384WELL (AIME metabolism assay) is a cell-based, single-readout assay that uses VM7Luc4E2, a human mammary gland/breast cell line, with measurements taken at 24 hour after chemical dosing in a 384-well plate.CCTE_Deisenroth_AIME_384WELL_LUC_Active is one of four assay components measured or calculated from the CCTE_Deisenroth_AIME_384WELL assay. It is designed to make measurements of luciferase induction, a form of inducible reporter, as detected with bioluminescence signals by luciferase-coupled ATP quantitation technology.CCTE_Deisenroth_AIME_384WELL_LUC_Active is a component of the CCTE_Deisenroth_AIME_384WELL assay that measures the effect of retroftting the VM7Luc ERTA assay with the Alginate Immobolization of Metabolic Enzymes (AIME) metabolism method. AIME is optimized to impart phase I hepatic metabolism using phenobarbital/beta-naphthoflavone induced hepatic S9 from male Sprague Dawley rats. Parent chemicals are incubated for 2 hours in the AIME assay prior to transfer to the VM7Luc ERTA assay plate. […] This endpoint evaluates reporter induction in metabolism positive mode. Using a type of inducible reporter in VM7Luc cells, gain-of-signal activity can be used to understand changes in the reporter gene as they relate to xenobiotic metabolism and the gene ESR1. This assay endpoint, CCTE_Deisenroth_AIME_384WELL_LUC_Active, was analyzed in the positive analysis fitting direction relative to 17beta-estradiol as the positive control in the ERTA assay. To generalize the intended target to other relatable targets, this assay endpoint is annotated to the nuclear receptor intended target family, where the subfamily is steroidal.
The AIME procedure consists of a preparative "pre-stamping" step using a barium chloride/poly-L-lysine (PLL) solution followed by "stamping" the lid in alginate-hepatic S9 (metabolism positive) or alginate-water (metabolism negative) to form microspheres. Once stamping is completed, the AIME lids are placed in duplicate microplates (metabolism positive or negative) containing chemical solutions and incubated for two hours to facilitate metabolic reactions. The conditioned medium, containing parent chemical or metabolites, is then transferred to the cell-based VM7Luc Estrogen Receptor Transactivation Assay (ERTA) for 24 hours. A typical experimental design tests a 10-point concentration series (0.002 - 200 uM) for 8 compounds (96-well format)1 or 32 compounds (384-well format)2 in single technical replicate. AIME assay controls include trans-stilbene (bioactivated control) and ethylparaben (bioinactivated control). ERTA assay plate controls include 17-beta estradiol (positive control) and DMSO (solvent control). Experiments typically comprise a minimum of four experimental replicates (n=4).

Q: `C=C(C)CN(CC)c1c([N+](=O)[O-])cc(C(F)(F)F)cc1[N+](=O)[O-]` was tested. Which outcome did it give?
A: The outcome was “inactive”.

Q: `CC1(C)CON(Cc2ccccc2Cl)C1=O` was tested. Which outcome did it give?
A: Its outcome is “inactive”.

Q: For `Nc1c(Cl)c(Cl)nc(C(=O)O)c1Cl`, which AC50 is on record?
A: The AC50 was 41.7 µM (active).

Q: How did the outcome turn out when `CN=C=S` was run?
A: The outcome was “inactive”.

Q: With `COC(=O)NC(=S)Nc1ccccc1NC(=S)NC(=O)OC` as the compound, how does the outcome read?
A: Its outcome is “inactive”.

Q: Which outcome does the source give for `CCOC(=O)C(C)OC(=O)c1cc(Oc2ccc(C(F)(F)F)cc2Cl)ccc1[N+](=O)[O-]` (configuration not stated) here?
A: The outcome was “inactive”.

Q: `COC(=O)NS(=O)(=O)c1ccc(N)cc1` was tested. Which outcome did it give?
A: The outcome was “inactive”.

Q: For `CC(C)=CC1C(C(=O)OCc2coc(Cc3ccccc3)c2)C1(C)C` (configuration not stated), which outcome is on record?
A: Its outcome is “inactive”.

Q: How did the AC50 turn out when `CC1(C)C(C=C(Cl)Cl)C1C(=O)OC(C#N)c1cccc(Oc2ccccc2)c1` (configuration not stated) was run?
A: Its AC50 is 40.8 µM (active).

Q: `Cc1cc(C)nc(Nc2ccccc2)n1` was tested. Which AC50 did it give?
A: The AC50 was 93.3 µM (active).

Q: Which outcome does the source give for `COc1cc(OC)nc(NC(=O)NS(=O)(=O)c2ncccc2OCC(F)(F)F)n1` here?
A: Its outcome is “inactive”.

Q: With `CCOP(=S)(OCC)Oc1nc(Cl)n(C(C)C)n1` as the compound, how does the outcome read?
A: The outcome was “inactive”.

Q: With `COCc1cnc(C2=NC(C)(C(C)C)C(=O)N2)c(C(=O)O)c1` (configuration not stated) as the compound, how does the outcome read?
A: The outcome was “inactive”.

Q: Which outcome does the source give for `COCC(C)N(C(=O)CCl)c1c(C)csc1C` (configuration not stated) here?
A: Its outcome is “inactive”.

Q: `CCSC(=O)N1CCCCCC1` was tested. Which outcome did it give?
A: The outcome was “inactive”.

Q: How did the outcome turn out when `CC(C)Nc1nc(Cl)nc(NC(C)C)n1` was run?
A: Its outcome is “inactive”.

Q: With `N#Cc1c(Cl)cccc1Cl` as the compound, how does the outcome read?
A: The outcome was “inactive”.

Q: `Cc1ccc(N=CN(C)C=Nc2ccc(C)cc2C)c(C)c1` was tested. Which outcome did it give?
A: Its outcome is “inactive”.

Q: `CC(C)N1C(=O)c2ccccc2NS1(=O)=O` was tested. Which outcome did it give?
A: Its outcome is “inactive”.

Q: With `CCC(C)n1c(=O)[nH]c(C)c(Br)c1=O` (configuration not stated) as the compound, how does the outcome read?
A: Its outcome is “inactive”.

Q: With `Nc1cnn(-c2ccccc2)c(=O)c1Cl` as the compound, how does the outcome read?
A: Its outcome is “inactive”.

Q: `COP(=S)(OC)Oc1ccc([N+](=O)[O-])c(C)c1` was tested. Which outcome did it give?
A: Its outcome is “inactive”.

Q: Which outcome does the source give for `CNC(=O)N(C)c1nnc(C(C)(C)C)s1` here?
A: Its outcome is “inactive”.

Q: How did the outcome turn out when `CCCC(=NOCC)C1=C(O)CC(CC(C)SCC)CC1=O` (configuration not stated) was run?
A: Its outcome is “inactive”.

Q: With `CCOc1nc(C(Cl)(Cl)Cl)ns1` as the compound, how does the outcome read?
A: The outcome was “inactive”.

Q: For `O=C(Nc1ccccc1-c1ccc(Cl)cc1)c1cccnc1Cl`, which outcome is on record?
A: The outcome was “inactive”.

Q: How did the outcome turn out when `CS(=O)(=O)c1cc(C(F)(F)F)ccc1C(=O)c1cnoc1C1CC1` was run?
A: Its outcome is “inactive”.

Q: For `CCOP(=O)(OCC)Oc1nc(Cl)c(Cl)cc1Cl`, which outcome is on record?
A: The outcome was “inactive”.

Q: With `CC(C)N1C(=O)N(c2ccccc2)CSC1=NC(C)(C)C` as the compound, how does the outcome read?
A: The outcome was “inactive”.

Q: For `O=c1n(Cl)c(=O)n(Cl)c(=O)n1Cl`, which outcome is on record?
A: Its outcome is “inactive”.

Q: Which outcome does the source give for `COP(=S)(OC)SCn1nnc2ccccc2c1=O` here?
A: Its outcome is “inactive”.

Q: Which outcome does the source give for `Clc1cccc(C(Cl)(Cl)Cl)n1` here?
A: The outcome was “inactive”.
